Screens: PubChem BioAssay, Broad Institute
DENV2 CPE – DENV2-induced cell death inhibition; DENV2-infected cells, cytopathic effect rescue, plate reader; CPE inhibition, % at 9.99 µM; actives 1.7% (n = 350,000); AID 651640; in the data active = CPE inhibition above about 20%, passing the limit was not always enough; inconclusive = no clear call, values can overlap the other calls; tested in BHK-21 cells;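 note: 0% = median of neutral control wells and 100% = median of positive control wells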
RAD52 anneal inh – RAD52 (human) annealing inhibition; P43351; recombinant RAD52 DNA annealing, FRET fluorescence; inhibition, % at 18.7 µM; actives 0.46% (n = 360,000); AID 651710;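 active = every replicate showing at least 50% inhibition; inconclusive = mean inhibition at least 50% but not in every replicate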
MLL AF4-AF9 inh – blocks AF4 peptide binding to human AF9; P42568; AlphaScreen, biotin-AF4 peptide binding to FLAG-AF9; inhibition, % at 10 µM; actives 0.47% (n = 350,000);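 active = every replicate reaching a set inhibition limit, whatever the replicate mean, cut at about 25% in these data; inconclusive = mean inhibition reaches that limit but some replicates miss it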;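 note: 0% = plate neutral control median and 100% = total signal loss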
Target sequence (P42568 whole entry, looked up): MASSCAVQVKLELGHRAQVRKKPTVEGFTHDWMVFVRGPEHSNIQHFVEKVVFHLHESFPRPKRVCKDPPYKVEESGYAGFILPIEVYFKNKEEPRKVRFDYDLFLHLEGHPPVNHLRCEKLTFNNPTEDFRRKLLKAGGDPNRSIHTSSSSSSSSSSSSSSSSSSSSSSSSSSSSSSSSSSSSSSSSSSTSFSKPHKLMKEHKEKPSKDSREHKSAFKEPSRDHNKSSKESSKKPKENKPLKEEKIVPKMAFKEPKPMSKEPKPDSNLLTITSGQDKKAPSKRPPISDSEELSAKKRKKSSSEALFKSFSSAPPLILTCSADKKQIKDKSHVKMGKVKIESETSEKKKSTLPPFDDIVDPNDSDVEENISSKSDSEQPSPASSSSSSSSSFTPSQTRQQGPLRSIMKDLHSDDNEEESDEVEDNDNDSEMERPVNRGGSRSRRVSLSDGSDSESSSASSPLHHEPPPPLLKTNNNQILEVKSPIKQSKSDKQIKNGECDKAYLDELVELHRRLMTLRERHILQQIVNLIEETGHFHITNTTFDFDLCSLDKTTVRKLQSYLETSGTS
INS-1E GSIS act – primary screen for activators of insulin secretion dependent on glucose, INS-1E cells, GLuc reporter luminescence | INS-1E GLuc reporter insulin secretion, 2-3 h | activation, % at 16.6 µM | actives 0.61% (n = 370,000) | AID 743287;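 active = lowest replicate activation of at least 40%, so every replicate reaches that level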;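 note: 0% = median of neutral control wells and 100% = median of IBMX positive control wells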
RAD54 branch – RAD54 (human) branch migration inhibition; Q92698; RAD54 Holliday junction branch migration, FAM/BHQ fluorescence; inhibition, % at 10.4 µM; actives 0.14% (n = 360,000); AID 602329;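 active = mean normalized replicate activity at least 40 and at least half of replicates scoring 40 or more; inconclusive = only one of the two criteria met; inactive = mean below 40 and under half of replicates reaching 40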;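 note: 0% = median of neutral control wells and 100% = median of positive control wells; inhibitors cause a drop in the FAM fluorescence signal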
dFosB act – mouse delta FosB homodimer activation | P13346 | purified delta FosB, TAMRA-CDK5 oligo fluorescence polarization; percent of positive-control signal above neutral wells | activation, % at 25 µM | actives 0.99% (n = 340,000) | AID 493131;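 active = mean activation above about 17%, with every replicate also reaching it, limit read from the data, passing the limit was not always enough; inconclusive = only one of the two conditions met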
Numbers without * were called inactive; u = inconclusive; x = no result shown. Hits are enriched below; roughly 3.1% of the tested compounds scored in any of these assays.

SMILES	DENV2 CPE	RAD52 anneal inh	MLL AF4-AF9 inh	INS-1E GSIS act	RAD54 branch	dFosB act
CCc1cc2c(C)ccc(C)c2nc1SCC(=O)Nc1c[nH]c(=O)[nH]c1=O	4	-30	-1	-1	x	-1
COc1ccc(-c2csc(C(C)(O)c3ccc(F)c(F)c3)n2)cc1OC (stereo not drawn)	21*	0	0	-5	-4	x
CS(=O)(=O)c1nc(S(=O)(=O)c2ccc(Cl)cc2)c(N2CCCCCC2)s1	6	-3	-2	47*	-13	5
COC(=O)c1cc(=O)n(C2CC2)c(=NC2CC2)s1	x	x	x	76*	x	-6
COc1ccc(C(C)(O)c2nc(-c3ccc(OC)c(OC)c3)cs2)cc1 (stereo not drawn)	-10	-3	-2	66	-5	x
COc1ccc(-c2ccc3c(c2)O[C@@H](CN(C)CC2CC2)[C@@H](C)CN([C@H](C)CO)S3(=O)=O)cc1	x	x	x	-4	x	x
CN1C2CCC1/C(=C\c1ccc(F)cc1)C(=O)/C2=C/c1ccc(F)cc1	x	x	x	-10	x	-6
C[C@H]1CCCCO[C@@H](CN(C)C(=O)Nc2ccc3c(c2)OCO3)[C@@H](C)CN([C@@H](C)CO)C(=O)c2cc(NC(=O)Nc3ccccc3)ccc2O1	-10	-9	5	13	-1	x
C[C@H](CO)N1C[C@H](C)[C@@H](CN(C)C(=O)Nc2ccc(C(F)(F)F)cc2)OCCCC[C@H](C)Oc2ccc(NC(=O)C3CCCCC3)cc2C1=O	87*	-18	0	8	-21	x
C[C@@H]1CN([C@@H](C)CO)C(=O)c2cc(NS(C)(=O)=O)ccc2O[C@H]1CN(C)Cc1ccc(-c2ccccc2)cc1	32*	-7	5	-2	-8	x
Cc1ccccc1S(=O)(=O)N[C@@H]1CC[C@H](CCn2cc(-c3ccccc3)nn2)O[C@@H]1CO	21*	12	-4	-9	-1	x
COc1ccc(S(=O)(=O)Nc2ccc3c(c2)CC(=O)N([C@@H](C)CO)C[C@H](C)[C@H](CN(C)Cc2ccc4c(c2)OCO4)O3)cc1	28*	14	-1	-14	-2	x
O=C(N/N=C/c1ccco1)c1cc(-c2ccc3ccccc3c2)n[nH]1	x	x	x	83*	6	-4
O=C1C(Cl)=C(N2CCCCCC2)C(=O)N1c1ccc(Cl)cc1	76*	-70	4	0	-8	1
CC(OC(=O)C1=COCCO1)C(=O)Nc1ccc(Cl)cn1 (stereo not drawn)	70*	-6	-2	3	-5	-7
CNC(=O)COC(=O)c1cc(NC(=O)c2ccco2)c(OC)c(OC)c1	x	x	x	x	1	6
C[C@H]1CN([C@@H](C)CO)C(=O)c2cc(/C=C/c3ccccc3)cnc2O[C@@H]1CN(C)Cc1cncnc1	0	-8	4	-9	6	x
O=C(C[C@@H]1C=C[C@@H](NC(=O)Nc2ccc3c(c2)OCO3)[C@@H](CO)O1)NCc1ccc(F)cc1	11	-1	-1	-7	0	x
O=C(O)/C=C/c1cccc(OCc2ccccc2)c1	8	-12	-1	52	-7	0
CSc1nc(NC(C)C)nc(N2CCOCC2)n1	x	x	x	116*	10	4
O=C(NC1CCCC1)C(c1ccco1)N1CCN(c2c(Cl)cncc2Cl)CC1 (stereo not drawn)	24*	-44	x	-32	x	x
COc1cccc(S(=O)(=O)Nc2ccc3c(c2)[C@H]2C[C@@H](CC(=O)N[C@@H](C)c4ccccc4)O[C@@H](CO)[C@H]2O3)c1	-4	-5	-1	4	-2	x
CNC[C@H]1OCCCC[C@H](C)Oc2ccc(NS(=O)(=O)c3cccs3)cc2C(=O)N([C@@H](C)CO)C[C@H]1C	-3	-16	-4	9	2	x
COc1ccc(CNC(=O)CCNC(=O)c2ccco2)cc1OC	39*	-6	0	11	0	1
C[C@@H]1CN([C@H](C)CO)C(=O)Cc2cc(NS(=O)(=O)c3cccs3)ccc2O[C@@H]1CN(C)S(=O)(=O)c1ccccc1	11	-7	-3	-6	-11	x
SMILES	DENV2 CPE	RAD52 anneal inh	MLL AF4-AF9 inh	INS-1E GSIS act	RAD54 branch	dFosB act
CC(C)n1c(SCc2ccccc2F)nc2c1c(=O)n(C)c(=O)n2C	-11	-3	1	16	-3	-6
COCC#Cc1ccc([C@H]2[C@@H](CO)N3CCCCN(Cc4cncnc4)C[C@@H]23)cc1	16	-14	0	-1	0	x
CNc1cccc(-c2ccccc2CO)n1	30*	-3	1	7	6	x
C[C@@H]1CCCCO[C@@H](CN(C)C(=O)Nc2cccc3ccccc23)[C@@H](C)CN([C@H](C)CO)C(=O)c2cc(NS(=O)(=O)c3cn(C)cn3)ccc2O1	-20	x	x	10	-11	x
O=C(COc1ccccc1)Nc1sc2c(c1C(=O)NCc1cccnc1)CCCC2	x	x	x	92*	x	14
C[C@@H]1CN([C@H](C)CO)C(=O)c2cc(C#CCc3ccccc3)cnc2O[C@@H]1CN(C)Cc1ccccc1	7	35	u	-17	x	x
Cc1[nH]c2ccccc2c1C(=O)CSc1nnc(C2CC2)o1	-6	-5	26*	16	-5	-1
COc1ccc(/C=C/C(=O)NC(=S)Nc2ccc(S(=O)(=O)N=C(N)N)cc2)cc1OC	18	-15	3	18	3	63*
O=S(=O)(N[C@H]1CC[C@@H](CCn2cc(-c3cccnc3)nn2)O[C@H]1CO)c1ccccc1	28*	2	-1	3	-8	x
C[C@@H]1O[C@@H](OC[C@H]2O[C@@H](Oc3cc(O)c4c(=O)cc(-c5ccc(O)c(O)c5)oc4c3)[C@H](O)[C@@H](O)[C@@H]2O)[C@H](O)[C@H](O)[C@H]1O	x	x	x	x	24	12
CO[C@H]1CN(C)C(=O)c2cc(NC(=O)c3cnccn3)ccc2OC[C@H](C)NC[C@H]1C	27*	-23	-3	5	1	x
COc1ccc(-c2cnc3c(c2)C(=O)N([C@@H](C)CO)C[C@@H](C)[C@@H](CN(C)C(=O)C2CCCCC2)O3)cc1	-5	1	-2	0	-2	x
C[C@@H](NC(=O)C[C@H]1C[C@H]2c3cc(NS(=O)(=O)c4ccc(F)cc4)ccc3O[C@H]2[C@H](CO)O1)c1ccccc1	-1	10	2	-15	1	x
COc1ccc(S(=O)(=O)N(C)C[C@H]2OCCCC[C@@H](C)Oc3ccc(NS(=O)(=O)c4ccccc4)cc3C(=O)N([C@@H](C)CO)C[C@H]2C)cc1	56*	-111	1	-58	-6	x
C#CCOCCOCCOCCNc1nc(N2CCN(C(=O)C(Cc3ccc(O)cc3)n3cc(C(N)C(C)CC)nn3)CC2)nc(N2CCN(C(=O)C(Cc3ccc(O)cc3)n3cc(C(N)C(C)CC)nn3)CC2)n1 (stereo not drawn)	3	-25	9	-15	-9	1
C[C@@H]1ON(C)[C@H]2C[C@H]3c4[nH]c5cccc(Br)c5c4CCN3C(=O)[C@@H]12	-14	-4	x	125*	x	x
CCOc1cc(N2CCOCC2)c(OCC)cc1NC(=O)CN1CCN(Cc2ccc3c(c2)OCO3)CC1	29*	-11	12	22	x	-13
